Bioassay records from PubChem.
IEC-6 cytotox: cytotoxicity in IEC-6 intestinal epithelial cells, primary screen, cytotoxicity control for KLF5 inhibitor project, cell-based, luminescence; inhibition, % at 5 µM; hit rate 0.78% among 290,000; AID 1825, 2009; IEC-6 cytotoxicity, luminescence viability;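 note: 0% = plate median of test compound wells and 100% = cytotoxic reference compound wells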
APP transl inh: inhibitors of APP translation via 5'UTR reporter, primary screen, APP 5'UTR luciferase, SH-SY5Y cells; SH-SY5Y APP 5'UTR-luciferase reporter, luminescence; inhibition, % at 2 µM; hit rate 0.82% among 190,000; AID 1285, 2008;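 active = inhibition above a set limit, derived from the sample mean plus 3 SD, cut at about 45% in these data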
aSyn 5UTR inh: MLPCN primary screen, SNCA 5' untranslated region; alpha-synuclein 5'UTR reporter, inhibitor activity; inhibition, % (tested at 7.5 µM); hit rate 0.82% among 300,000; in the data active = inhibition above about 60%;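 note: H4 neuroglioblastoma cells stably carrying SNCA 5'UTR luciferase fusion; 0% = DMSO wells and 100% = positive control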
KLF5 inhibitor: KLF5 expression inhibitors, primary screen, DLD-1 cells, luminescence; DLD-1 KLF5 promoter-luciferase reporter; inhibition, % at 5 µM; hit rate 0.23% among 290,000; AID 1700, 2009;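 active = inhibition above a per-plate limit of that plate's mean compound inhibition plus 3 SD, cut at about 60% in these data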;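 note: 0% = DMSO wells and 100% = LY294002 at 200 µM; higher means less KLF5 promoter-driven luciferase light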
Ba/F3 V617F tox: reduced viability of JAK2V617F-dependent Ba/F3 cells, primary screen, JAK2V617F inhibitor project, cell-based, Ba/F3 EpoR-JAK2V617F, luminescence; ATP luminescence; inhibition, % at 5.6 µM; hit rate 1.1% among 220,000;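 active = inhibition above the campaign mean plus 3 SD over all tested compounds, cut at about 24% in these data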;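 note: cytokine-independent growth of Ba/F3 cells driven by EpoR plus mutant JAK2; 0% = DMSO-treated cells and 100% = JAK inhibitor I control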
BaF3 parental: parental Ba/F3 cell viability inhibition, counter-screen for JAK2V617F inhibitor project, murine pro-B, CellTiter-Glo luminescence; CellTiter-Glo ATP luminescence; inhibition, % at 5.6 µM; hit rate 1.1% among 220,000; AID 1486, 2009;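 active = inhibition above a per-campaign cutoff, the mean inhibition of all tested compounds plus 3 SD, cut at about 27% in these data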;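 note: 0% = DMSO wells and 100% = JAK Inhibitor I control wells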
IEC-6 tox confirm: cytotoxic compounds in IEC-6 epithelial cells, confirmation, cytotoxicity control, cell-based, luminescence; shares compounds with IEC-6 cytotox; IEC-6 rat intestinal epithelial viability; inhibition, % at 5 µM; hit rate 63% among 1,900; AID 1907, 2009;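 note: 0% = vehicle and 100% = reference cytotoxic drug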
The depositor's hits bear a star; . = no result shown. The list is not random: actives were taken first. Their share in the collection is about 2.2%. Cut-off read from the data, not from the text of the source, unless noted: active = inhibition above about 22%; inactive = the rest.

SMILES | IEC-6 cytotox | APP transl inh | aSyn 5UTR inh | KLF5 inhibitor | Ba/F3 V617F tox | BaF3 parental | IEC-6 tox confirm
COc1cc(C(=O)NCCC(=O)NCc2c(F)cc(F)cc2F)cc(OC)c1OC | 2.6 | . | -7.4 | -43.4 | . | . | .
Nc1cccc(-c2nc3ccc(C(=O)c4ccccc4)cc3[nH]2)c1 | 71.5* | . | -276.3 | -4.4 | . | . | 60.0*
CCOc1ccc(/C=C/c2nc(C#N)c(NCCCOC)o2)cc1 | 74.2* | . | -149.5 | 54.4 | . | . | 61.0*
COc1ccc(C(=O)N/N=C(\C)c2ccccn2)cc1OC | 39.8* | . | 43.0 | 53.6 | . | . | 98.8*
COc1cc(C(=S)N2CCN(c3cccc(Cl)c3)CC2)ccc1O | 27.7* | 5.6 | 5.2 | 9.5 | 3.0 | 9.1 | 13.8
Cc1cc(C(=O)CSc2nnc(-c3cccs3)n2Cc2ccccc2)c(C)n1C | 2.3 | -7.8 | -2.7 | -17.3 | 0.5 | 3.1 | .
CCCCCCCNC(=O)C1(CC2CC(c3ccc(Cl)cc3)=NO2)CCN(C(=O)CCCCCBr)CC1 (configuration not stated) | -2.1 | . | -2.0 | -6.7 | . | . | .
COc1cc(NC(=O)c2ccccn2)cc(OC)c1OC | 3.5 | 2.6 | -8.4 | 2.4 | 0.5 | -0.5 | .
CCCCCOc1ccc(Br)cc1/C(C)=N/NC1=NCCN1 | 82.7* | 94.5* | 88.3* | 37.7 | 78.2* | 72.7* | 59.8*
O=C(CSc1nnc(-c2ccc(Br)cc2)o1)Nc1cccc2ccccc12 | -2.4 | -2.8 | . | -0.8 | -1.2 | 3.0 | .
CCC(C)NC(=O)C1CCCN1S(=O)(=O)c1ccc(Cl)cc1 (configuration not stated) | 3.9 | -6.0 | -11.3 | 17.9 | -1.5 | 0.7 | .
COC(=O)CCC(=O)Nc1sc(C)c(C)c1C(N)=O | -5.9 | 9.0 | -1.3 | 0.9 | -3.7 | -5.3 | .
COc1ccc(/C=C2\CN(Cc3ccccc3)C/C(=C\c3ccc(OC)c(O)c3)C2=O)cc1O | 32.6* | . | 106.7* | 24.6 | . | . | 14.8
Cc1ccc(S(=O)(=O)Nc2ccc3c4c(cccc24)CC3)c(C)c1 | 26.4* | 3.7 | 10.2 | 4.0 | 4.1 | 12.5 | 38.5*
Cc1ccc(-n2nc3c(=O)n(CC(=O)NC4CCCCCC4)nc(C)c3c2C)cc1 | 8.1 | . | 21.8 | 8.8 | . | . | .
CCC(C)NS(=O)(=O)c1ccc(NC(C)=O)cc1 (configuration not stated) | 4.8 | -26.6 | 1.2 | -4.0 | 0.1 | 2.4 | .
Cc1cccc2cc(C#N)c(SCC(=O)NNC(=O)Cc3ccccc3)nc12 | 3.1 | 1.6 | 9.4 | -38.0 | 0.5 | 4.0 | .
O=S(=O)(c1ccc(-c2n[nH]c(=S)o2)cc1)N1CCCC1 | 1.8 | . | -3.8 | -20.3 | . | . | .
O=C(CN1CCN(c2nc(-c3ccccc3)cs2)CC1)NNC(=O)c1ccco1 | 2.8 | -5.0 | 20.2 | -12.4 | 3.2 | 7.8 | .
Cc1cc(-n2c(C)cc(C(=O)COc3ccccc3[N+](=O)[O-])c2C)no1 | -2.4 | -25.0 | -67.5 | -29.8 | 1.7 | 7.3 | .
Cc1ccccc1NS(=O)(=O)c1nnc(NC(=O)CC(C)C)s1 | -4.8 | . | 12.0 | 8.4 | . | . | .
CCN(CC)c1ccc2c(O)cc(=O)oc2c1 | -1.8 | -20.9 | 20.3 | -28.5 | -1.1 | 3.4 | .
COc1cccc(N2CC(O)=C(c3nc4ccccc4s3)C2=N)c1 | 78.9* | 88.5* | -20.6 | 28.9 | 75.6* | 80.9* | 57.3*
COc1cc(CCC(=O)OCC(=O)Nc2ccc(F)c(F)c2)cc(OC)c1OC | -3.9 | . | -4.7 | 2.9 | . | . | .
Oc1cccc(Nc2c3ccccc3nc3ccccc23)c1 | 35.3* | . | -80.6 | -5.0 | . | . | 36.2*
SMILES | IEC-6 cytotox | APP transl inh | aSyn 5UTR inh | KLF5 inhibitor | Ba/F3 V617F tox | BaF3 parental | IEC-6 tox confirm
COc1cccc(-c2nn(-c3ccc(F)cc3)cc2C(=O)NCC2CCCO2)c1 (configuration not stated) | . | . | -7.0 | . | . | . | .
Nc1cccc2c1C(=O)N(CCOc1ccc(F)cc1)C2=O | 8.7 | . | -117.9 | -109.1 | . | . | .
C(=N\NCc1ccccc1)/c1ccc2ncccc2c1 | 3.7 | . | -9.9 | -131.3 | -2.7 | -2.9 | .
COc1ccc(-n2ncc3c2CC(C)(C)CC3NC(=O)c2cnc(C)cn2)cc1 (configuration not stated) | 13.8 | . | 8.4 | -8.4 | . | . | .
CCOc1ccc(S(=O)(=O)N2CCN(CC(O)COc3cccc([N+](=O)[O-])c3)CC2)cc1 (configuration not stated) | 5.0 | . | 31.9 | -4.2 | . | . | .
COc1cccc(NC(=S)Nc2cccc3ccccc23)c1 | 35.9* | . | -69.6 | -109.4 | . | . | 7.3
COc1ccc(OC)c(-c2csc(NC(=O)c3ccc(F)cc3)n2)c1 | 34.3* | . | -201.7 | 18.9 | . | . | 16.0
CCOC(=O)c1[nH]c(C)c(C(=O)Nc2ccccc2F)c1C | 47.2* | 62.4* | -54.1 | 4.6 | 68.3* | 61.9* | 46.1*
CCCc1nnc(SCC(=O)NC2CCCCC2)n1CCOC | 1.9 | . | -7.2 | -11.1 | . | . | .
CCOc1ccc(-n2c(-c3ccc(OC)cc3)c[n+]3c2CCCCC3)cc1 | 22.3* | 6.9 | 19.6 | -15.6 | 97.1* | 73.7* | 26.5*
COc1cc(/C=C2\SC(=S)N(CCC(=O)Nc3ccccc3)C2=O)cc(OC)c1OC | -1.9 | -11.7 | 13.0 | -55.7 | 0.5 | 4.3 | .
COc1cc2cc(-c3ccc(O)cc3O)nc(C)c2cc1OC | 22.0* | . | -115.9 | 10.0 | . | . | 16.2
CCc1nnc(N/N=C/c2cc(Br)c(O)cc2O)n1N | -8.0 | . | 24.7 | -27.3 | . | . | .
C/C(=N\NC(=O)c1nnn(-c2nonc2N)c1CN1CCc2ccccc21)c1ccccc1O | 54.2* | . | 75.2* | 46.2 | . | . | 55.7*
Cc1ccc(C)c(NC(=O)c2cc([N+](=O)[O-])cc([N+](=O)[O-])c2)c1 | 8.9 | . | 6.8 | -12.2 | . | . | .
O=C(Nc1ccc(Oc2ccccc2)nc1)C1CCCCN1Cc1ccco1 (configuration not stated) | 59.8* | . | -49.4 | 50.2 | . | . | 38.6*
CN1/C(=C/c2cccc[n+]2CCO)Sc2ccccc21 | 3.0 | . | -0.6 | -18.1 | . | . | .
Clc1ccc2nc(COc3ccccc3)[nH]c2c1 | 27.4* | . | -150.7 | -115.8 | . | . | 11.8
COc1ccc(C2=NOC(C(=O)NCc3ccco3)C2)cc1 (configuration not stated) | 25.1* | 25.0 | -77.1 | 15.2 | -1.5 | 3.1 | 35.4*
O=[N+]([O-])c1ccc2c(c1N1CCCCC1)=NC1(CCCCC1)[N+]=2[O-] | -7.4 | . | -31.7 | -20.6 | -4.6 | 0.2 | .
C/C(=N\NC(=O)c1ccccc1Cl)c1ccccn1 | 41.3* | . | 81.9* | 36.0 | . | . | 65.6*
CCS(=O)(=O)c1ncc(Cl)c(C(=O)Nc2ccc(S(=O)(=O)N3CCC(C)CC3)cc2)n1 | 95.9* | . | 65.1* | 42.9 | . | . | 7.9
COc1ccc(N(CC(=O)Nc2cc(Cl)ccc2C)S(=O)(=O)c2c(C)noc2C)cc1 | 63.5* | . | 78.5* | 43.2 | . | . | 44.0*
CCOc1cc(CNc2ccc3c(c2)OCCO3)cc(Br)c1OCC | 83.1* | 94.7* | 97.4* | 6.7 | 74.3* | 74.3* | 53.2*
